Source: PubChem BioAssay AID1376 (SRMLSC, 2008)
The campaign covered roughly 220,000 compounds. About 530 (0.24%) were called active. Rule as the data show it: active = inhibition above about 13%; inconclusive = no clear call, values can overlap the other calls; inactive = below that. What follows is part of a selection rich in actives, with near analogues and random picks from the rest. Entries with a potency or affinity are not part of this list.

target: Bifunctional protein GlmU (Mycobacterium tuberculosis (strain ATCC 25618 / H37Rv)) (UniProt P9WMN3); test: inhibition of mycobacterial GlmU enzyme – biochemical, glucosamine-1-phosphate acetyltransferase (AID 1376);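 also: 0% = complete reaction with vehicle and 100% = reaction without substrate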; conditions: M. tuberculosis GlmU acetyltransferase enzyme assay; stronger effect = higher value;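 tested at 30 µM in the primary screen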
Sequence (P9WMN3 whole entry, looked up): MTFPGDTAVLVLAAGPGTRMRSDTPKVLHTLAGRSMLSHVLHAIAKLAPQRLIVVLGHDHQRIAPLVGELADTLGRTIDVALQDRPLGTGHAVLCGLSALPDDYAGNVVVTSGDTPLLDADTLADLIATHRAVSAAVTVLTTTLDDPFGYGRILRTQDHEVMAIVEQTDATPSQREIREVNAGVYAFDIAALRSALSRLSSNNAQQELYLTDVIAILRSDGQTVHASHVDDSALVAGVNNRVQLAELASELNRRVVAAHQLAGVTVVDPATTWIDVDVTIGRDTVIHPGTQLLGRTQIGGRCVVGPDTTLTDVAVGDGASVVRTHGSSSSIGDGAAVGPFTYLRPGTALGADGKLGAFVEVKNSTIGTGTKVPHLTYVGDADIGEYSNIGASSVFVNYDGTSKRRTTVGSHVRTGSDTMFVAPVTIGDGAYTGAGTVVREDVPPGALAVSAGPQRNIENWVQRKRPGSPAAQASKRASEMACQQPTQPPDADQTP

| SMILES | inhibition |
| --- | --- |
| CS(=O)(=O)N1CCC(C(=O)Nc2ccc(OCc3ccccc3)cc2)CC1 | 0.13% (inactive) |
| CCc1nnc(NC(=O)CSc2nc3c(c(=O)n2C)SC(C)C3)s1 (centres undefined) | 3.46% (inactive) |
| CC(=O)Nc1ccc2nc(NS(=O)(=O)c3ccc(C)cc3)sc2c1 | 3.98% (inactive) |
| O=C(Nc1ncc(Cc2cccc(C(F)(F)F)c2)s1)c1ccc(-c2cccc([N+](=O)[O-])c2)o1 | -6.86% (inactive) |
| CC1(C)Cc2c(C#N)c(N)n(-c3ccccc3)c(=O)c2CO1 | -3.12% (inactive) |
| COc1ccc(S(=O)(=O)N(C)CC(=O)Nc2ccc3c(c2)OCO3)cc1OC | -3.21% (inactive) |
| CCOc1ccc(/C=N/Nc2nc(=O)[nH]nc2C)cc1OC | 2.62% (inactive) |
| CC1CC(C)(C)NC(=S)N1CCCC(=O)NCc1ccccc1 (centres undefined) | -0.79% (inactive) |
| COc1ccc(Nc2ccc(N3C(=O)CCC3=O)cc2[N+](=O)[O-])cn1 | 2.73% (inactive) |
| O=C(NCCCN1CCOCC1)c1sc2cc(F)ccc2c1Cl | -2.73% (inactive) |
| CCOC(=O)C1=C(N)OC2=C(C(=O)CCC2)C12C(=O)N(C)c1ccccc12 (centres undefined) | 2.06% (inactive) |
| Cc1ccc(C(=O)OC2OC(=O)C(Cl)=C2N2CCOCC2)cc1 (centres undefined) | 7.25% (inactive) |
| CC(=O)c1cc(F)c(N2CCN(C(=O)COc3ccccc3F)CC2)cc1C | 1.65% (inactive) |
| CC(C)N1CCc2c(sc(NC(=O)c3nc4ccccc4s3)c2C(N)=O)C1 | 13.7% (active) |
| CS(=O)(=O)N(CC(=O)Nc1ccc(F)cc1F)c1cccc([N+](=O)[O-])c1 | 14.6% (active) |
| CCOc1ccc(Cc2n[nH]c(=S)n2N)cc1 | 1.55% (inactive) |
| O=C1N=c2ccccc2=C1c1sc(NS(=O)(=O)c2ccccc2)nc1O | 13.8% (active) |
| CCOC(=O)C1=C(C)NC(=O)NC1c1c(C)nn(-c2ccccc2)c1Cl (centres undefined) | 15.1% (active) |
| Cc1[nH]c(=O)[nH]c(=O)c1/C=N/NC(=O)CCNC(=O)OC(C)(C)C | -1.18% (inactive) |
| COc1cc(/C=N/NC(=O)c2cccc([N+](=O)[O-])c2)ccc1OCc1ccccc1 | 1.61% (inactive) |
| Cc1cccc(NC(=S)NNC(=O)c2csc3c2CCCC3)c1 | 13% (active) |
| Cc1cc(SCC(=O)N(C)CC(=O)Nc2ccc(F)cc2)nc2ccccc12 | 13.3% (active) |
| Cc1ccc(-c2nnn(CC(=O)N(Cc3ccco3)C(C(=O)NC(C)(C)C)c3ccc(C)o3)n2)o1 (centres undefined) | 13% (active) |
| Cc1[nH]oc(=O)c1N=Nc1ccccc1 | 8.43% (inactive) |

| SMILES | inhibition |
| --- | --- |
| CCn1c(SCC(=O)N/N=C/C=C/c2ccco2)nc2ccccc21 | -1.16% (inactive) |
| Cc1cc(/C=N/Nc2ccc([N+](=O)[O-])cn2)c(C)n1-c1ccccc1 | -0.82% (inactive) |
| O=C(Nc1ccccc1N1CCOCC1)c1ccc(Cl)c(S(=O)(=O)NCc2ccco2)c1 | 0.84% (inactive) |
| CCCNC(=O)c1cc(-c2ccc(OC)cc2)n(CCCOC)c1C | 4.42% (inactive) |
| CCCS(=O)(=O)N1CCC(C(=O)NCCCOC(C)C)CC1 | -1.86% (inactive) |
| CN1C(=O)NC(=O)/C(=C/c2ccc([N+](=O)[O-])s2)C1=O | -1.9% (inactive) |
| CCOC(=O)CSc1nnc(-c2ccc3ncccc3c2)n1C | 0.08% (inactive) |
| O=C(O)c1ccccc1SCc1cn2cc(Br)ccc2n1 | 0.7% (inactive) |
| CCC(c1nnnn1CCC(C)C)N1CCC(C(N)=O)CC1 (centres undefined) | 2.94% (inactive) |
| COc1cc(O)c(C(CCN2CCCC2)c2cc(OC)c(OC)c(OC)c2)c(OC)c1 (centres undefined) | 1.11% (inactive) |
| CCOC(=O)C1(Cc2ccc(Cl)cc2)CCN(C(=O)C2CCCO2)CC1 (centres undefined) | 1.7% (inactive) |
| CCC(C)(C)NC(=O)C(c1ccccc1)N(Cc1cccnc1)C(=O)c1csnn1 (centres undefined) | 0.49% (inactive) |
| CSc1ccccc1NC(=O)Nc1ccc(F)c(Cl)c1 | 15% (active) |
| O=S(=O)(Nc1ccc(N2CCCCC2)cc1)c1ccc(F)c(F)c1 | 1.08% (inactive) |
| O=[N+]([O-])c1cc(/C=N\Nc2nc(-c3ccccc3)cs2)ccc1O | 7.14% (inactive) |
| CC(C)(C)NC(=O)NC(=O)COC(=O)c1ccc2c(c1)S(=O)(=O)N=C1CCCCCN12 | -5.9% (inactive) |
| CNc1ccc(Br)cc(C(=O)/C=C/c2cccc(Cl)c2Cl)c1=O | 13% (active) |
| CCOc1ccc(N(CC(=O)NCC2CCCO2)C(=O)CCC(=O)Nc2nccs2)cc1 (centres undefined) | -0.08% (inactive) |
| CCOc1cc(S(=O)(=O)NCCc2ccccc2C)c(OCC)cc1-n1cnnn1 | 1.72% (inactive) |
| CC1(C)OC(=O)C(=Cc2ccc(-c3ccc(Cl)c(C(=O)O)c3)o2)C(=O)O1 | 6.43% (inactive) |
| Cc1c(Br)c(=O)oc2c(Br)c(O)ccc12 | 4.5% (inactive) |
| CC(C)C/C=C1\CCc2c([nH]c3ccccc23)C1=O | -1.01% (inactive) |
| S=C1NC2(CCS1)Oc1ccccc1C1CC(c3ccccc3)=NN12 (centres undefined) | -6.7% (inactive) |
| N#Cc1cccc(N=c2ssnc2Cl)c1 | -3.05% (inactive) |

| SMILES | inhibition |
| --- | --- |
| CC1=NN(c2ccc(C(=O)OC(C)C)cc2)C(=O)/C1=C\C=C\c1ccco1 | 1.04% (inactive) |
| O=C(O)CN1C(=O)/C(=C/c2ccc(SCc3ccccc3)o2)SC1=S | 18.9% (inactive) |
| CC(C)Oc1ccc(C2CNC(=O)C2)cc1 (centres undefined) | 5.76% (inactive) |
| CSC1=NSC2=NC(=O)/C(=C\c3coc4ccccc4c3=O)C(=N)N12 | 7.97% (inactive) |
| N#CCCN(Cc1cccnc1)C(=S)NC(=O)C1CC1 | -4.01% (inactive) |
| Cc1ccc2c(c1)C1C=CCC1C(C(=O)NCCCN1CCOCC1)N2 (centres undefined) | 3.8% (inactive) |
| CCOc1ccccc1/C=N/NC(=O)CNC(=O)c1ccc(S(=O)(=O)N2CCOCC2)cc1 | 0.48% (inactive) |
| CCOc1ncccc1C(=O)N1CCN(C(c2ccccc2)c2ccccc2)CC1 | 7.04% (inactive) |
| C/C=C(/C)C(=O)Nc1cccc(C2=NOC3(C2)C[C@@H](C(N)=O)N(C(=O)CC(c2ccccc2)c2ccccc2)C3)c1 (some centres undefined) | 2.91% (inactive) |
| CS(=O)(=O)C1=NSC2=NC(=O)/C(=C\c3ccc(-c4ccccc4)o3)C(=N)N21 | -0.37% (inactive) |
| COc1ccc(OC)c(NC(=O)NC2(C(F)(F)F)Oc3ccccc3O2)c1 | -3.98% (inactive) |
| CNC(=S)N/N=C/c1ccc(-c2cccc(C(=O)O)c2)o1 | 6.34% (inactive) |
| CCn1c(Cc2ccccc2)nnc1SCc1cccc(C(=O)O)c1 | 1.34% (inactive) |
| Clc1cccc(/C=N/Nc2nc(Cl)nc3ccccc23)c1 | -3.16% (inactive) |
| O=C(Nc1ccc2nc(-c3ccco3)c(-c3ccco3)nc2c1)N1CCCCCC1 | 14.8% (active) |
| O=C(O)c1cc(S(=O)(=O)Nc2ccc(N3CCCCC3)cc2)ccc1Cl | 14.1% (active) |
| CCCCN(CC(=O)NCc1ccc(F)cc1)C(=O)c1ccco1 | -1.73% (inactive) |
| Cc1ccc(NC(=O)CN2C(=O)S/C(=C/c3ccc(-c4cccc(C(=O)O)c4)o3)C2=O)cc1 | 13.1% (active) |
| O=C(O)C1CCCCC1C(=O)Nc1ccc(F)cc1F (centres undefined) | 5.94% (inactive) |
| CC(C)(C)NCC(O)Cn1cc(C=O)c2ccccc21 (centres undefined) | 1.11% (inactive) |
| CCn1c(SCC(=O)N2CCc3ccccc32)nnc1-c1c[nH]c2ccccc12 | 6.94% (inactive) |
| O=C(O)c1nc2ccccc2nc1C(=O)O | -0.04% (inactive) |
| Cc1cccc(C)c1-n1cccc1/C=C1\SC(=S)N(c2cccc(C(=O)O)c2)C1=O | -2.25% (inactive) |
| O=C(c1cc(-c2ccc(Cl)cc2)on1)N1CCOCC1 | 3.17% (inactive) |

| SMILES | inhibition |
| --- | --- |
| COc1cc(NC(=O)c2cccs2)c(C(=O)OCC(=O)c2cc(C)n(-c3ccc(F)cc3)c2C)cc1OC | 3.27% (inactive) |
| CCCCN(CC)CCNC(=O)c1cn(-c2ccc(Cl)cc2)c(=O)c2ccccc12 | -2.06% (inactive) |
| CCCCCCOC(=O)CCc1c(C)nc(N)[nH]c1=O | 1.43% (inactive) |
| O=[N+]([O-])c1ccc(N2CCN(CCO)CC2)c2ncccc12 | -1.16% (inactive) |
| N#Cc1c(Nc2ccccc2Cl)s[nH]c1=O | 0.08% (inactive) |
| Cc1cccc(C(=O)NC(Oc2ccccc2)C(Cl)(Cl)Cl)c1 (centres undefined) | 0.69% (inactive) |
| CCCOP(=O)(c1ccccc1)c1ccccc1 | 0.12% (inactive) |
| Cc1c(C(=O)OCCOc2ccccc2)[nH]c2c1C(=O)CCC2 | 2.56% (inactive) |
| Cc1cc(C)n2nc(C(=O)NCc3ccccc3)nc2n1 | -3.46% (inactive) |
| COc1ccccc1C1=NNC(=NCc2ccccc2)SC1 | -1.42% (inactive) |
| CSC1=NSC2=NC(=O)/C(=C/c3coc4ccc(O)cc4c3=O)C(=N)N12 | 21.3% (active) |
| Cc1sc2ncnc(OCC(=O)N3CCN(S(=O)(=O)c4ccccc4)CC3)c2c1C | -1.45% (inactive) |
| COc1ccc(/C=N/n2c(-c3ccco3)nc3ccccc3c2=O)cc1 | -1.21% (inactive) |
| CCOC(=O)Cc1csc(NC(=O)c2cc(C)cc(C)c2)n1 | -2.68% (inactive) |
| O=C(Cc1c(O)c2ccccc2[nH]c1=O)N(Cc1ccccc1)Cc1ccccc1 | 35% (active) |
| CC(C)=C1C(=O)NN(c2cccc(Cl)c2)C1=O | 3.03% (inactive) |
| CCOC(=O)C1C(=O)NC(SCC(=O)OC)=C(C#N)C1c1ccccc1OCC (centres undefined) | -2.95% (inactive) |
| Cc1cc(C)c(S(=O)(=O)/N=C2\C=CC(=O)C(Cl)=C2)c(C)c1 | 14.5% (active) |
| O=C(O)c1ccccc1Nc1ccccc1C(=O)O | -0.95% (inactive) |
| CC1=NN(c2ccccc2)C(=O)/C1=C/c1c(O)[nH]c(=S)[nH]c1=O | -4.55% (inactive) |
| COc1cc(C(=O)Nc2ccncc2)c([N+](=O)[O-])cc1OC | 6.59% (inactive) |
| COc1ccc(S(=O)(=O)N2CCCN(S(=O)(=O)c3ccc(OC)cc3C)CC2)c(C)c1 | 4.67% (inactive) |
